Test [1] is described as follows: NCI Yeast Anticancer Drug Screen. Data for the mec2-1 strain (AID 157). Particulars: S. cerevisiae mec2-1 strain, at 50.0 µM, hits give high values. The gist of the method: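 Mutant yeast (mec2-1) grown with compound; growth inhibition relative to vehicle control reported.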
The nature of test [2]: NCI Yeast Anticancer Drug Screen. Data for the sgs1 mgt1 strain (AID 161).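 Note: 0% = growth of cultures given vehicle only.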 The settings on record: S. cerevisiae sgs1 mgt1 strain, at 50.0 µM, hits give high values. The gist of the method:
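Compounds are added to genetically altered yeast, and growth is compared with cultures given vehicle alone to give percent inhibition.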

The nature of test [3]: NCI Yeast Anticancer Drug Screen. Data for the cln2 rad14 strain (AID 165).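 Note: 0% = growth equal to vehicle treated cultures.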 The settings on record: S. cerevisiae cln2 rad14 strain, at 50.0 µM, hits give high values. A digest of the protocol: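 Readout is yeast growth inhibition versus vehicle-treated controls, using a strain with cln2 and rad14 alterations exposed to compound.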
Test [4] can be described thus: NCI Yeast Anticancer Drug Screen. Data for the bub3 strain (AID 167). The settings on record: S. cerevisiae bub3 mutant strain, at 50.0 µM, hits give high values. A digest of the protocol:
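Whole-cell yeast assay. The mutant strain was incubated with compounds, and growth inhibition was determined by comparison with vehicle-treated cells.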

Test [5] can be described thus: NCI Yeast Anticancer Drug Screen. Data for the mlh1 rad18 strain (AID 175). The settings on record: S. cerevisiae mlh1 rad18 strain growth inhibition; at 50.0 µM; hits give high values. A digest of the protocol:
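Genetically defined yeast (DNA repair-deficient) exposed to compounds; growth inhibition determined relative to vehicle.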

The structures appear in SMILES notation. The panel holds about 79,000 compounds, 15% with a hit somewhere; the sample as a whole holds those more often. Unmarked numbers belong to inactive results. Activity calls are given as the source filed them. Cut-off read from the data, not from the text of the source: active = growth inhibition above about 70%; inactive = the rest.

As for `COc1ccc2nc(-c3ccccc3)cc(OCC(=O)O)c2c1`, the growth inhibition in test [1] was 21.2%; in test [2], -7.5%; in test [3] it was -13.1%; in test [4] it was 10.1%; in test [5], -15.8%.

As to `COc1ccc(C(=O)CCl)c(O)c1OC`, the growth inhibition in test [1] is 5.95%; in test [2], -5.6%; in test [3] it was 14.8%; in test [4] it was 5.7%; in test [5], 11.8%.

Turning to `NC(=O)N1CCCCC1`, the growth inhibition was -6.6% in test [1]; 24.4% in test [2]; 7.2% in test [3]; 13.9% in test [4]; 4.65% in test [5].

As to `O=C(Cc1ccccc1)NNC(=O)Nc1ccccc1`, the growth inhibition in test [1] is -3.6%; in test [2] it was 9.4%; in test [3] it was -26.6%; in test [4] it was 2.5%; in test [5] it was 1.05%.

For the compound `COc1c(NC(=O)Nc2ccc(SC)cc2)cccc1[N+](=O)[O-]`, the growth inhibition was 15.6% in test [1]; 23.6% in test [2]; 5.1% in test [3]; 41.3% in test [4]; 9.65% in test [5].

For `O=C(C[N+]12CC=C(CO)C1C(O)CC2)c1ccc(Br)cc1` (stereo not drawn), the growth inhibition was -6.25% in test [1]; -15.5% in test [2]; -24.4% in test [3]; 3.35% in test [4]; -4% in test [5].

With `CCCCC1C/C=C/C=C/C=C/C=C/C(OC2OC(C)C(O)C(N)C2O)CC2OC(O)(CC(O)CC3OC3/C=C/C(=O)O1)CC(O)C2C(=O)O` (stereo not drawn), the growth inhibition in test [1] was 9.5%; in test [2], 2.75%; in test [3], 17.6%; in test [4], -1.7%; in test [5], 11.2%.

In the case of `CSCCNC(=O)CS(=O)(=O)c1ccc(N)cc1`, the growth inhibition is -25.9% in test [1]; -7.65% in test [2]; -13.2% in test [3]; -2.35% in test [4]; -14.9% in test [5].

As to `CCOC(=O)CCC(C(=O)OCC)C(C)C(=O)OCC` (stereo not drawn), the growth inhibition was -19.1% in test [1]; -25.8% in test [2]; -11.7% in test [3]; 4.1% in test [4]; -15.2% in test [5].

Take `O=C(O)c1ccc(-c2ccc(O)cc2)cc1`: the growth inhibition in test [1] is 5.85%; in test [2] it was 2%; in test [3] it was -34%; in test [4], -6.7%; in test [5], 9.4%.

Consider `Fc1ccc(N2C(c3ccccc3)=N[C@@H](N3CCOCC3)[C@@H]2N2CCOCC2)cc1`, for which the growth inhibition in test [1] is 11.2%; in test [2], 4.2%; in test [3], -19.9%; in test [4] it was -2.2%; in test [5] it was 20%.

In the case of `CC(=O)NC1C(OC(C)C(=O)NC(C(=O)NC(CCC(=O)NCCCNC2c3ccccc3Nc3cccc([N+](=O)[O-])c32)C(N)=O)C(C)C)C(O)C(CO)OC1(C)OCc1ccccc1` (stereo not drawn), the growth inhibition in test [1] is -20.4%; in test [2], 4.3%; in test [3], 13.4%; in test [4], -25.8%; in test [5], 3.25%.

`Cc1ccc(NCC(O)CN2CCOCC2)cc1` (stereo not drawn): the growth inhibition was 14.3% in test [1]; 27.2% in test [2]; -8.05% in test [3]; 6.5% in test [4]; 36.2% in test [5].

As to `CC(O)C(O)C(O)C(=O)C=O` (stereo not drawn), the growth inhibition in test [1] was 29.1%; in test [2], 6.1%; in test [3], 14.2%; in test [4], -25.4%; in test [5], 10.4%.

Consider `C/C(C=C(C#N)C#N)=C\c1cccc(F)c1`, for which the growth inhibition was 28.3% in test [1]; 50.6% in test [2]; 48.1% in test [3]; 17.5% in test [4]; 53.8% in test [5].

As for `NC(CCCCNC(=O)OCc1ccccc1)C(=O)OCc1ccccc1` (stereo not drawn), the growth inhibition in test [1] was -20.4%; in test [2], -9.7%; in test [3] it was 15.6%; in test [4], -0.75%; in test [5], -18.5%.

As for `O=C(c1ccccc1)N1OCCC1Nc1ccc(Br)cc1` (stereo not drawn), the growth inhibition in test [1] is -7.45%; in test [2], -3.95%; in test [3], 13.6%; in test [4], -15%; in test [5], 3.65%.

On to `CC1(C)CC[C@]2(C(=O)O)[C@H](O)C[C@]3(C)C(=CC[C@@H]4[C@@]5(C)CC[C@H](OC6OC(C(=O)O)C(O)C(O)C6O)C(C)(C)[C@@H]5CC[C@]43C)[C@@H]2C1` (stereo partly drawn), for which the growth inhibition in test [1] is 95% (active); in test [2], 94.3% (active); in test [3], 92.7% (active); in test [4] it was 93.9% (active); in test [5], 93.7% (active).

On to `CCCC[n+]1cccc(C(=O)c2ccccc2)c1`, for which the growth inhibition in test [1] was -6.6%; in test [2] it was 0.7%; in test [3] it was 2.75%; in test [4], 2.35%; in test [5], 8.85%.

`CNC(=O)c1ccc[n+](CC(=O)NCc2ccccc2)c1`: the growth inhibition in test [1] is -11.3%; in test [2] it was -15.8%; in test [3] it was -2.25%; in test [4] it was -1.5%; in test [5] it was -15.6%.

As for `CCCCCCCCCCCCCCCCN(O)C(=O)c1cnc[nH]1`, the growth inhibition in test [1] was 26.6%; in test [2], 30.2%; in test [3] it was 25.4%; in test [4], 11.1%; in test [5], 22.6%.

With `COc1ccc(/C=C/C(=O)C(C)(C)CN(C)CCN(C)C)cc1`, the growth inhibition was -7.25% in test [1]; -23.9% in test [2]; -7.65% in test [3]; -5.25% in test [4]; -8.45% in test [5].

In the case of `CCSC1=C(C)N(C=NC(C)(C)C)CC1`, the growth inhibition in test [1] is -23.5%; in test [2], -38%; in test [3], 7.4%; in test [4], -28.8%; in test [5], -14%.

With `O=C1c2c(c3c4ccccc4[nH]c3c3[nH]c4ccccc4c23)C(=O)N1Cc1ccccc1`, the growth inhibition is -5.95% in test [1]; 4.95% in test [2]; -6.6% in test [3]; -5.45% in test [4]; 10.2% in test [5].

Turning to `COc1ccccc1/C=C/C(=O)N1CCC2(CC1)C(=O)N(C)CN2c1ccccc1`, the growth inhibition was 8.45% in test [1]; -17.3% in test [2]; -15.1% in test [3]; -0.35% in test [4]; -2.4% in test [5].

Take `Cc1ccc(N(C(=O)Nc2ccc(F)c(Cl)c2)C2=NCC(C)S2)cc1` (stereo not drawn): the growth inhibition in test [1] is -14.4%; in test [2], -45%; in test [3] it was -13.7%; in test [4], -5.05%; in test [5], -51.4%.

With `CCC(=O)c1ccc(F)cc1`, the growth inhibition in test [1] was -20.9%; in test [2], 4.5%; in test [3], 20.3%; in test [4], -5.3%; in test [5], 20.4%.

For `CSc1nnc(CF)c(=O)[nH]1`, the growth inhibition in test [1] was -1.35%; in test [2], -12.3%; in test [3], -4.2%; in test [4], -7.05%; in test [5], -14.4%.

With `Cc1ccc(NC(=O)OCCOc2ccccc2)cc1NC(=O)OCCOc1ccccc1`, the growth inhibition in test [1] was 17.1%; in test [2], 28%; in test [3], 6.3%; in test [4] it was 3.1%; in test [5], 33.9%.

For the compound `CC(C)c1ccc(N=Nc2ccc(N(C)C)cc2)cc1`, the growth inhibition is 1.85% in test [1], -4.55% in test [2], -4.7% in test [4] and -5.65% in test [5].

Take `COc1ccc([N+](=O)[O-])c2c1CONC2c1c(CO)cnc(C)c1O` (stereo not drawn): the growth inhibition is -12.2% in test [1]; 27.2% in test [2]; -22.4% in test [3]; 5.3% in test [4]; -2.7% in test [5].

Take `O=S1(=O)c2ccc(cc2)N=CC=Nc2ccc1cc2`: the growth inhibition was -11.7% in test [1]; 10% in test [2]; -2.4% in test [3]; 14.3% in test [4]; 12.1% in test [5].

As for `COC(C(O)C(O)C(O)C(O)CO)n1cnc2cncnc21` (stereo not drawn), the growth inhibition was 5.45% in test [1]; 7.8% in test [2]; 2.9% in test [3]; -4.2% in test [4]; 2.45% in test [5].

With `CC1(C)CC(C2CC(C)(C)CC(C)(C)[C@H]2O)[C@@H](O)C(C)(C)C1` (stereo partly drawn), the growth inhibition was -2.3% in test [1]; -2.1% in test [2]; -13.2% in test [3]; -25.8% in test [4]; -19.9% in test [5].

Take `CN(C(=O)c1cccs1)C(=S)N1CCN(c2ccccn2)CC1`: the growth inhibition in test [1] was -57.6%; in test [2], -2.4%; in test [3], -11.8%; in test [4] it was -7.85%; in test [5] it was -29.6%.

`CC(C)(c1ccccc1)C(C)(C)c1nc(-c2ccccc2)cc(-c2ccccc2)n1`: the growth inhibition in test [1] is 4.95%; in test [2], -4.65%; in test [3], -95%; in test [4], -0.95%; in test [5], -11.8%.

Consider `CN(CC1=C(O)C(=O)C(CN(C)Cc2c(O)ccc3ccccc23)=C(O)C1=O)Cc1c(O)ccc2ccccc12`, for which the growth inhibition in test [1] was 4.85%; in test [2] it was 34.1%; in test [3], -1.25%; in test [4], 5.3%; in test [5], 28.9%.

With `CC1=C(C)CC2C(=O)c3c(O)ccc(O)c3C(=O)C2C1` (stereo not drawn), the growth inhibition in test [1] is 44.9%; in test [2], 52%; in test [3], 4.15%; in test [4] it was 39.9%; in test [5], 50.1%.

Turning to `C=C1C(c2ccccc2)C(c2ccccc2)=C(C)C(c2ccccc2)=CN1C(=O)c1ccccc1` (stereo not drawn), the growth inhibition in test [1] is 8.7%; in test [2] it was -9.2%; in test [3], 23.2%; in test [4], -4.7%; in test [5] it was 15.2%.

Regarding `CC(O)C(C)(C)O` (stereo not drawn), the growth inhibition was -8.85% in test [1], 15.6% in test [2], 16.1% in test [4] and 4.15% in test [5].

The values are drawn from PubChem BioAssay (NCI).
